Here are results for 15 compounds from PubChem BioAssay (NCI).

Holding throughout (assay): NCI-60 one-dose screen, 48 h (100 = growth as untreated, 0 = no growth, -100 = all killed)
Common to all, as to conditions: 10 µM unless noted

Test [1] concerns T-47D breast.
For test [2], the system named is BT-549 breast.
Test [3] relates to MDA-MB-435 melanoma.
Test [4] relates to SW-620 colon.
Test [5] deals with MCF7 breast.
In test [6] the test system is HCT-116 colon.
In test [7] the test system is HCC-2998 colon.
The subject of test [8] is KM12 colon.

About 83,000 compounds went through this panel and 20% of them were active in at least one assay; those are over-represented in the sample as a whole.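 Growth was measured after 48 h exposure to one concentration of compound in 96-well plates. Values under 10 count as active.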 Values without a mark were called inactive. The source made the active and inactive calls.

For the compound `C=C1c2nc3ccccc3n2C=C(c2ccc(Cl)cc2)N1Cc1ccc(OC)cc1`, the growth in test [1] was 48%; in test [2], 97.8%; in test [3] it was 97.9%; in test [4], 92.7%; in test [5], 54%; in test [6], 63.5%. Moreover, the growth in test [7] is 80.4%; in test [8] it was 95.4%.
For the compound `O=C1c2ccccc2OC=C(c2ccccc2)N1CCCCNc1ccc(S(=O)(=O)Nc2ncccn2)cc1`, the growth is 88.8% in test [1]; 100% in test [2]; 105% in test [3]; 99.3% in test [4]; 93.7% in test [5]; 96.1% in test [6]. Further, the growth is 111% in test [7] and 97.5% in test [8].
On to `FC(F)(F)Oc1ccc2nc3nc4ccc[nH]c4cc3c2c1`, for which the growth in test [1] was 41.3%; in test [2], 84.4%; in test [3] it was 89.2%; in test [4], 86.8%; in test [5] it was 16.8%; in test [6], 81.4%. The values for the growth in test [7] and in test [8] were 96.8% and 72.8%, respectively.
With `COC[C@H](C)n1c(C2CCOCC2)nc2cnc3cc(-c4c(C)noc4C)c(OC)cc3c21`, the growth in test [1] is 37.9%; in test [2], 69.2%; in test [3] it was 44.5%; in test [4], 64.3%; in test [5] it was 22.5%; in test [6], 46.8%. The growth is 56.6% in test [7] and 54% in test [8].
`COc1ccc(-n2nc(C)c3c(Nc4ccc(NC(=O)Nc5ccc(Cl)c(C(F)(F)F)c5)cc4)ncnc32)cc1`: the growth is 1.89% (active) in test [1]; 17.2% in test [2]; -9.88% (active) in test [3]; 14.3% in test [4]; 1.4% (active) in test [5]; 7.03% (active) in test [6]. Besides, the growth in test [7] was 15.6%; in test [8] it was 6.08% (active).
For the compound `CC1C(/C=N/Nc2ccccc2)C(C#N)(C#N)C1(C#N)C#N` (stereo not given), the growth in test [1] was 79.3%; in test [2], 77.4%; in test [3], 62.5%; in test [4], 60.2%; in test [5], 82.4%; in test [6], 67.3%. In addition, the growth is 86% in test [7] and 62.5% in test [8].
`CON1C(=O)CC[C@]2(C)[C@H]3CC[C@@H]4C([C@@]5(C)CCC(=O)O5)CC[C@@]4(C)[C@]3(C)CC[C@H]2C1(C)C` (stereo not given in full): the growth in test [1] was 90.7%; in test [2], 103%; in test [3] it was 101%; in test [4] it was 103%; in test [5] it was 94.8%; in test [6], 91.4%. Further, the results for the growth in test [7] and in test [8] were 108% and 101%, respectively.
Take `N#C/C(=C\c1ccc(-c2cc(C(F)(F)F)ccc2Cl)o1)c1nc(-c2ccco2)cs1`: the growth in test [1] is 80.1%; in test [2], 114%; in test [3], 102%; in test [4], 103%; in test [5] it was 45.3%; in test [6] it was 104%. Moreover, the growth in test [7] is 104%; in test [8] it was 99.9%.
Regarding `O=C1c2ccccc2C(=O)c2c(N=Nc3[nH]c(=S)[nH]c3O)cccc21`, the growth is 21.8% in test [1]; 34.3% in test [2]; -67.7% (active) in test [3]; 18% in test [4]; 18.7% in test [5]; 20.1% in test [6]. Also, the values for the growth in test [7] and in test [8] were 29.9% and 17%, respectively.
Regarding `Clc1ccc2nc3nc4ccc[nH]c4cc3c2c1`, the growth was 22% in test [1]; 97.7% in test [2]; 103% in test [3]; 102% in test [4]; 6.54% (active) in test [5]; 96.9% in test [6]. The results for the growth in test [7] and in test [8] were 70.6% and 63%, respectively.
For the compound `CN1CCN(c2ccc(Nc3c4ccccc4nc4ccccc34)cc2)CC1`, the growth in test [1] was 102%; in test [2], 112%; in test [3], 110%; in test [4], 106%; in test [5] it was 99.1%; in test [6] it was 104%. Further, the growth in test [7] is 113%; in test [8], 105%.
For the compound `Nc1nc2ncc(CCNc3ccc(C(=O)O)cc3)nc2c(=O)[nH]1`, the growth in test [1] is 115%; in test [2], 124%; in test [3] it was 112%; in test [4], 110%; in test [5] it was 110%; in test [6], 104%. The growth in test [7] was 117%; in test [8], 111%.
Consider `O=C1CC(=NCC(=O)n2c(-c3ccccc3)nc3ccccc32)NN1`, for which the growth in test [1] was 89.4%; in test [2], 107%; in test [3], 105%; in test [4] it was 100%; in test [5], 72.7%; in test [6] it was 94.6%. The growth was 109% in test [7] and 101% in test [8].
With `Cc1cc2nc(NC(=O)CN3CCN(CCN4C(=O)c5cccc6cccc(c56)C4=O)CC3)sc2cc1C`, the growth in test [1] is 83.9%; in test [2] it was 86.1%; in test [3], 91.4%; in test [4] it was 96%; in test [5] it was 74.8%; in test [6], 74.7%. Also, the growth in test [7] was 101%; in test [8], 92.5%.
With `CCCN1CCN(c2ccc3nc(-c4ccc5nc(-c6ccc(OCC)cc6)[nH]c5c4)[nH]c3c2)CC1`, the growth in test [1] is 47.2%; in test [2], 71.2%; in test [3], 27.6%; in test [4] it was -83.7% (active); in test [5], -69.7% (active); in test [6] it was -89.8% (active). For the same compound, the growth was -96.9% (active) in test [7] and 42.8% in test [8].
